We go through nine compounds from PubChem BioAssay (Tox21).

Each structure is given as a SMILES string. Records with an inconclusive call do not appear. A number with no mark means an inactive call. Active and inactive are the calls of the source. Unless noted, the call rests on the fitted dose curve; in most records, active means well fitted curve in the direction sought with a large enough effect in the repeat runs; inconclusive means weak or mixed curves; inactive means no such curve, though single readings can be large; an effect the other way counts as inactive or inconclusive.

Test [1] can be described thus: qHTS assay to identify small molecule antagonists of the thyroid receptor (TR) signaling pathway (AID 743065). Further: nearly all actives have a fitted effect of over 55% in size. Further: potency means the concentration at half of the fitted maximal effect. In short, it runs like this:
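GH3.TRE-Luc rat pituitary cells carrying two TR response elements driving luciferase were plated for 4 h, given compound plus 1 nM T3 (final), and incubated 23.5 h at 37 C. ONE-Glo luminescence measured reporter inhibition; CellTiter-Fluor fluorescence tracked cytotoxicity.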
For orientation: Quantitative high-throughput screening tests each substance at several concentrations.

The target of test [2] is Estrogen receptor (Homo sapiens) (UniProt P03372). The test is described as follows: qHTS assay to identify small molecule antagonists of the estrogen receptor alpha (ER-alpha) signaling pathway (AID 743069; active means well fitted curve in the direction sought with a large enough effect in the signal ratio in the repeat runs, not every such curve was filed as active; the % refers to the signal ratio). Put shortly: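 Screening used a UAS-driven beta-lactamase reporter integrated into HEK293 cells expressing ER-alpha, stimulated with 17beta-estradiol alongside test compounds over 18 hr at 37C; signal came from LiveBLAzer B/G FRET fluorescence.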

Test [3] in a line: qHTS assay to identify small molecule antagonists of the estrogen receptor alpha (ER-alpha) signaling pathway - cell viability counter screen (AID 743074; calls by dose curve; further: nearly all actives have a fitted effect of over 45% in size).
The target in test [4] is Estrogen receptor (Homo sapiens) (UniProt P03372). The test is described as follows: qHTS assay to identify small molecule agonists of the estrogen receptor alpha (ER-alpha) signaling pathway (AID 743075; calls by dose curve).
Test [5] has the same target. The test is described as follows: qHTS assay to identify small molecule agonists of the estrogen receptor alpha (ER-alpha) signaling pathway using the BG1 cell line (AID 743079). Further: nearly all actives have a fitted effect of over 20% in size. The settings on record: BG1Luc4E2 cells, ERE-luciferase agonist, 22 h; at 70.3 µM (top of the series).
Test [6] can be described thus: qHTS assay to identify small molecule antagonists of the estrogen receptor alpha (ER-alpha) signaling pathway using the BG1 cell line (AID 743080; calls by dose curve;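 further: BG1 cells stimulated with 17beta-estradiol alongside compound; nearly all actives have a fitted effect of over 25% in size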; further: potency means the concentration at half of the fitted maximal effect). Put shortly:
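BG1Luc4E2, endogenous ER-alpha, 4xERE-luc; 5 d charcoal-stripped FBS, phenol red free; 24 h plating; cpd + 17beta-estradiol 21.5 h, 37 C/5% CO2; CellTiter-Fluor viability 30 min, then ONE-Glo luciferase 30 min RT.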

Test [7] is described as follows: qHTS assay to identify small molecule antagonists of the estrogen receptor alpha (ER-alpha) signaling pathway using the BG1 cell line - cell viability counter screen (AID 743081).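 Further: compound given together with 17beta-estradiol as the ER stimulus; nearly all actives have a fitted effect of over 45% in size.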
The target of a further test is Aromatase (Homo sapiens) (UniProt P11511). The test is described as follows: qHTS assay to identify aromatase inhibitors (AID 743083). Further: nearly all actives have a fitted effect of over 55% in size. Further: potency means the concentration at half of the fitted maximal effect.
Test [8] is described as follows: qHTS assay to identify aromatase inhibitors - cell viability counter screen (AID 743084).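 Further: cells stimulated with testosterone during compound exposure; nearly all actives have a fitted effect of over 55% in size.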
Test [9] concerns the target Aryl hydrocarbon receptor (Homo sapiens) (UniProt P35869). The experiment in a line: qHTS assay to identify small molecule that activate the aryl hydrocarbon receptor (AhR) signaling pathway (AID 743085).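 Further: HG2L7.5c1 human HepG2 liver cells with stably integrated DRE-driven firefly reporter; nearly all actives have a fitted effect of over 15% in size.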 Put shortly:
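Measured in HG2L7.5c1 cells: CellTiter-Fluor signal (30 min incubation, 37C) for viability, then luciferase luminescence (30 min, room temperature). Compound contact time was 24 h at 37C, following a 5 h pre-incubation.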

The nature of test [10]: qHTS assay to identify small molecule that activate the aryl hydrocarbon receptor (AhR) signaling pathway - cell viability counter screen (AID 743086).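 Further: HepG2 liver cells carrying the AhR DRE luciferase reporter; nearly all actives have a fitted effect of over 45% in size.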 Put shortly: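 HepG2-AhR-luc (HG2L7.5c1) cells, 4000/well, were preincubated 5 h at 37C, exposed to compound in qHTS format for 24 hr at 37C, then given CellTiter-Fluor for 30 min; viability was read as fluorescence in the reporter wells.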

Test [11] deals with Peroxisome proliferator-activated receptor gamma (Homo sapiens) (UniProt P37231). The experiment in a line: qHTS assay to identify small molecule agonists of the peroxisome proliferator-activated receptor gamma (PPARg) signaling pathway (AID 743094; active means well fitted activation curve with a large enough effect in the signal ratio in the repeat runs, not every such curve was filed as active; the % refers to the signal ratio). In short, it runs like this: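 Cells from the PPARg UAS-bla HEK293H line are plated and incubated 5 h at 37C. Compounds in DMSO are pinned in and left 17 h at 37C. LiveBLAzer B/G substrate is then added for 1 h at room temperature before fluorescence is measured.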

The target is the same in test [12]. The test is described as follows: qHTS assay to identify small molecule antagonists of the peroxisome proliferator-activated receptor gamma (PPARg) signaling pathway (AID 743191; calls by dose curve; further: nearly all actives have a fitted effect of over 30% in size; further: potency means the concentration at half of the fitted maximal effect). Put shortly: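 GeneBLAzer PPARg UAS-bla HEK293H cells carrying a UAS-driven beta-lactamase reporter were plated at 3000 cells/well, preincubated 5 h at 37C, then given compound for 17 h at 37C; LiveBLAzer B/G FRET substrate was read after 1 h at room temperature.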

A short description of test [13]: qHTS assay to identify small molecule antagonists of the peroxisome proliferator-activated receptor gamma (PPARg) signaling pathway - cell viability counter screen (AID 743194). Further: nearly all actives have a fitted effect of over 55% in size. The settings on record: Potency: co-treated with 50 nM rosiglitazone. In short, it runs like this: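 PPARg-UAS-bla HEK293H cells were plated, rested 5 h at 37 C, then treated with compounds plus rosiglitazone (50 nM final) for 17 h at 37 C; viability was then read by CellTiter-Glo luminescence after 30 min at room temperature.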

A short description of test [14]: qHTS assay for small molecule agonists of the antioxidant response element (ARE) signaling pathway (AID 743202; active means well fitted activation curve with a large enough effect in the signal ratio in the repeat runs, not every such curve was filed as active; the % refers to the signal ratio). Put shortly: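 Steps: seed ARE-bla HepG2 cells (2,000/well); incubate 5 h at 37 C; add compounds by pin tool; incubate 16 h at 37 C; add FRET substrate; read fluorescence after 2 h at RT.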
The nature of test [15]: qHTS assay for small molecule agonists of the antioxidant response element (ARE) signaling pathway - cell viability counter screen (AID 743203; calls by dose curve; further: nearly all actives have a fitted effect of over 55% in size). Put shortly:
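Cytotoxicity was tested in parallel with the ARE reporter screen. ARE-bla HepG2 cells were exposed to compounds for 16 hrs, and viability was taken from CellTiter-Glo luminescence.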

Test [16] in a line: qHTS assay for small molecule activators of the heat shock response signaling pathway - cell viability counter screen (AID 743209). Further: nearly all actives have a fitted effect of over 50% in size. Further: potency means the concentration at half of the fitted maximal effect. In short, it runs like this:
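Cytotoxicity counter screen run in parallel with the HSE beta-lactamase reporter, using the same wells. HeLa HSE-bla cells received compound for 5 h at 37 C; ATP-based CellTiter-Glo luminescence was measured after 30 min at room temperature.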

Test [17] in a line: qHTS assay for small molecule activators of the heat shock response signaling pathway (AID 743210; active means well fitted activation curve with a large enough effect in the signal ratio in the repeat runs, with a control signal flat, not every such curve was filed as active; the % refers to the signal ratio;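 further: HeLa cells with beta-lactamase reporter driven by heat shock elements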). In short, it runs like this: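 Activation of heat shock element-controlled beta-lactamase expression is measured in HeLa cells by LiveBLAzer FRET fluorescence, with compound exposure lasting 5 h at 37 C and substrate loading 2.5 h at room temperature.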
A short description of test [18]: qHTS assay to identify small molecule agonists of the peroxisome proliferator-activated receptor delta (PPARd) signaling pathway - cell viability counter screen (AID 743211). Further: nearly all actives have a fitted effect of over 55% in size. Put shortly:
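Following 5 h plating at 37 C and 5% CO2, PPARd UAS-bla HEK293H cells took up test compounds for 17 h. Viability was quantified by luminescence 30 min after CellTiter-Glo addition at room temperature.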

Test [19] has as its system thyroid hormone receptor (rat, GH3 cells). The test is described as follows: qHTS assay to identify small molecule agonists of the thyroid receptor (TR) signaling pathway (AID 743066; calls by dose curve).
On the % scale 0 is the no-effect control and ±100 the full control effect.

Sequence of Estrogen receptor (Homo sapiens) (P03372 whole entry, looked up): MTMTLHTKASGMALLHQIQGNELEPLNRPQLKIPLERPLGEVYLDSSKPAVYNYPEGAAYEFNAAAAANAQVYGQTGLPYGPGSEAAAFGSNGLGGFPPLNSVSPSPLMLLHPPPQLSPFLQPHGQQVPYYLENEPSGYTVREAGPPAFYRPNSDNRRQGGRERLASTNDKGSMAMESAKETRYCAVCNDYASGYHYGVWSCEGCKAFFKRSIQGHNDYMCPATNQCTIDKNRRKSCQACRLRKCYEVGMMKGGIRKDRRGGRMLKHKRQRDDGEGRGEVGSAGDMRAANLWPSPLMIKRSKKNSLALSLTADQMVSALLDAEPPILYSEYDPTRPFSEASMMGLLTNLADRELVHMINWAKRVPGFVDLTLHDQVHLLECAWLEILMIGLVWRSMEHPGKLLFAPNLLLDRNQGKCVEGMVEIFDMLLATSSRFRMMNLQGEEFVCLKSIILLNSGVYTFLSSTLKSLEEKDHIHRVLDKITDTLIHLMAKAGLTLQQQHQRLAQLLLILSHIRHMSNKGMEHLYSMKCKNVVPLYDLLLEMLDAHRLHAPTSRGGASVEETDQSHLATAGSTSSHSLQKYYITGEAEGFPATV
Sequence of Aryl hydrocarbon receptor (Homo sapiens) (P35869 whole entry, looked up): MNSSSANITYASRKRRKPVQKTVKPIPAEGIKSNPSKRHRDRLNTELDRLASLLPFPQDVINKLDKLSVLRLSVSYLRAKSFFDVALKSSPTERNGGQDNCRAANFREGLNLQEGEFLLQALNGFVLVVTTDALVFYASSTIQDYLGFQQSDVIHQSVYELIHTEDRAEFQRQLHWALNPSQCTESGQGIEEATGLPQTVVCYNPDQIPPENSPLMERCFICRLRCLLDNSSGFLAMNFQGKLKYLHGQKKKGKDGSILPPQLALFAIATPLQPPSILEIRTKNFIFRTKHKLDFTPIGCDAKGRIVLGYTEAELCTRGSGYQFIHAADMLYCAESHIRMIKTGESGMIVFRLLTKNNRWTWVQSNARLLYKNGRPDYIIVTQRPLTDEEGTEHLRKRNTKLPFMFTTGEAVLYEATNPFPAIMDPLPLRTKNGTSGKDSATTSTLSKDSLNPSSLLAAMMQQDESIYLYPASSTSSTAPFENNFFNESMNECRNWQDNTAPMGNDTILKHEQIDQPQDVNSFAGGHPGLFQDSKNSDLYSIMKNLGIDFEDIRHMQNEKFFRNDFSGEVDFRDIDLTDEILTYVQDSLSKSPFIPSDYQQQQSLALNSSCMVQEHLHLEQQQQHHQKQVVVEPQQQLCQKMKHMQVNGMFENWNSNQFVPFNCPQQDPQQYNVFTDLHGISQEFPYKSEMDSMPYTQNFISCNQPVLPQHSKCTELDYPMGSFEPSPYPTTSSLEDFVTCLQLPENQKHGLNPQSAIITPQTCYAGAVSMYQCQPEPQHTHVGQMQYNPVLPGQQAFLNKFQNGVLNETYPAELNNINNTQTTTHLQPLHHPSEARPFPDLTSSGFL
Sequence of Peroxisome proliferator-activated receptor gamma (Homo sapiens) (P37231 whole entry, looked up): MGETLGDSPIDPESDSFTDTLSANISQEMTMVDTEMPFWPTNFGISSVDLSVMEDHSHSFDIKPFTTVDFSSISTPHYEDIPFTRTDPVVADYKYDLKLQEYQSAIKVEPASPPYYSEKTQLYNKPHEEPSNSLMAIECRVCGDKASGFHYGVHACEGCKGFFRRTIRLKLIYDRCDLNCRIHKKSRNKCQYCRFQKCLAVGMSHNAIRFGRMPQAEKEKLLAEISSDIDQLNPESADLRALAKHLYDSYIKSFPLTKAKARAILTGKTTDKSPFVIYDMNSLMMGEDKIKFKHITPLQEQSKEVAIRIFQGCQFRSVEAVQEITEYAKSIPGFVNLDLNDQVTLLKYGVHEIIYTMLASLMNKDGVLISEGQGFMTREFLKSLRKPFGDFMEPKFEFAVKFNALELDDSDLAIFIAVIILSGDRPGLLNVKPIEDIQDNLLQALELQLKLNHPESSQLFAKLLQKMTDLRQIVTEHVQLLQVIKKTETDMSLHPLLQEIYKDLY
Sequence of Aromatase (Homo sapiens) (P11511 whole entry, looked up): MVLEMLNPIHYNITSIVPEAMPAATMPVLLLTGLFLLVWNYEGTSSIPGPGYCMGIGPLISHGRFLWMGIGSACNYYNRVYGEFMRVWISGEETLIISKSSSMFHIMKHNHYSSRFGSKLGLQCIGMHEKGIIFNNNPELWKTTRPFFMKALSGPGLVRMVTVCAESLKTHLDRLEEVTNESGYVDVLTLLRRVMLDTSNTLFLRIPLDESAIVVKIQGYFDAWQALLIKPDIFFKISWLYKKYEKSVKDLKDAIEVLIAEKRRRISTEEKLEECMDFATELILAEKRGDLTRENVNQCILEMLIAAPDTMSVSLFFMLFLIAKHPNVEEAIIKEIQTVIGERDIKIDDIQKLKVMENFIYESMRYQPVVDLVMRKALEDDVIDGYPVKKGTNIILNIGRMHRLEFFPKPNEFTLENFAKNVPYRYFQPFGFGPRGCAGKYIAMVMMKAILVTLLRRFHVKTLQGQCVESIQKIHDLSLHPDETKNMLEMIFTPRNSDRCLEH

In the case of `CCC1(c2ccccc2)C(=O)N=C(O)NC1=O` (configuration not stated), the Potency result (in [1]; in test [2]; in [4]; in test [6]; in test [7]; with Aromatase (Homo sapiens)) was “inactive” each time. Also, the Potency result in [8], in test [9], in [12], in test [13], in [14] and in test [15] was “inactive” throughout. Besides, the Potency result in [16] and in test [18] was “inactive” in each case. For the same compound, the outcome in test [3], in test [10], in test [11] and in [17] was inactive. Also, in test [5], the activation is -3.61%.
As to `CNC(=O)O/N=C(\C)SC`, the Potency result (in test [1]; in test [19]; in test [7]; with Aromatase (Homo sapiens); in [8]; in test [9]) was “inactive” each time. Also, the Potency entry in test [12], in test [13], in test [14], in [15], in test [16] and in test [18] was “inactive” each time. Besides, the result in test [10], in test [11] and in test [17] was inactive.
Turning to `C=CCC1=C(C)[C@@H](OC(=O)[C@@H]2[C@@H](C=C(C)C)C2(C)C)CC1=O`, the values for the Potency in [1], in test [6] and in [16] were 61.1 µM (active), 54.5 µM (active) and 49 µM (active), respectively. The call in [3] and in [10] was inactive. For the same compound, the Potency entry in test [4], in [7], in test [8], in test [9] and in test [15] was “inactive” in each case.
For `O=c1oc2ccccc2c(O)c1C1CCCc2ccccc21` (configuration not stated), the Potency result (in [19]; in test [2]; in test [4]; in test [6]; in test [7]; with Aromatase (Homo sapiens)) was “inactive” throughout. The Potency entry in [8], in [9], in test [13], in test [15], in [16] and in test [18] was “inactive” in each case. Further, the call in test [3], in [10] and in [17] was inactive. In addition, the activation in test [5] is -13.4%. Further, in test [12], the Potency was 30.9 µM (active).
For `CCC#N`, the Potency result in test [1], in test [19], in test [7], in test [13], in test [14] and in test [15] was “inactive” throughout. Also, the Potency result in test [16] and in [18] was “inactive” throughout. In addition, the result in test [10] was inactive.
With `Clc1cccc(N2CCNCC2)c1`, the Potency entry (in test [19]; in test [2]; in test [4]; in test [6]; in [7]; with Aromatase (Homo sapiens)) was “inactive” each time. The Potency result in [8], in [9], in test [12], in [13], in test [14] and in [15] was “inactive” throughout. Also, in test [18], the Potency entry was “inactive”. Also, the result in test [3], in test [10], in [11] and in test [17] was inactive. Further, the activation in test [5] was 10.2%.
As to `CN1C[C@@H](NS(=O)(=O)N(C)C)C[C@@H]2c3cccc4c3c(cn4C)C[C@H]21`, the Potency result in test [1], in test [19], in test [7], in test [13], in test [14] and in test [15] was “inactive” each time. For the same compound, the Potency entry in test [16] and in test [18] was “inactive” each time. Besides, the compound was called inactive in test [3], in [10] and in [17].
For the compound `N#CC(CCc1ccc(Cl)cc1)(Cn1cncn1)c1ccccc1` (configuration not stated), the Potency in test [1] was 34.4 µM (active); in test [6], 61.1 µM (active); with Aromatase (Homo sapiens), 30.6 µM (active). Moreover, the Potency result in test [19], in test [4], in test [7], in [8], in test [9] and in test [13] was “inactive” in each case. In addition, the Potency entry in [14], in test [15] and in test [16] was “inactive” throughout. The compound was classed as inactive in [17].
Take `NC1=NC(=O)C(c2ccccc2)O1` (configuration not stated): the Potency result in [1], in test [19], in [7], in test [13], in test [14] and in test [16] was “inactive” in each case. For the same compound, the Potency result in [18] was “inactive”. Besides, the outcome in test [3], in test [10] and in test [17] was inactive.
